# Source: PubChem BioAssay
# USP17 block – inhibitors of human USP17 deubiquitinase | inhibition, % at 50 µM | 6.5% of 47,000 active | purified USP17, Ub-rhodamine cleavage fluorescence, 3 h
# USP30 inh – blocks human USP30 ubiquitin-rhodamine cleavage; purified USP30, Ub-rhodamine cleavage fluorescence; inhibition, % at 25 µM; 5.3% of 47,000 active; AID 1645860
# Target sequence (Q70CQ3 whole entry, looked up): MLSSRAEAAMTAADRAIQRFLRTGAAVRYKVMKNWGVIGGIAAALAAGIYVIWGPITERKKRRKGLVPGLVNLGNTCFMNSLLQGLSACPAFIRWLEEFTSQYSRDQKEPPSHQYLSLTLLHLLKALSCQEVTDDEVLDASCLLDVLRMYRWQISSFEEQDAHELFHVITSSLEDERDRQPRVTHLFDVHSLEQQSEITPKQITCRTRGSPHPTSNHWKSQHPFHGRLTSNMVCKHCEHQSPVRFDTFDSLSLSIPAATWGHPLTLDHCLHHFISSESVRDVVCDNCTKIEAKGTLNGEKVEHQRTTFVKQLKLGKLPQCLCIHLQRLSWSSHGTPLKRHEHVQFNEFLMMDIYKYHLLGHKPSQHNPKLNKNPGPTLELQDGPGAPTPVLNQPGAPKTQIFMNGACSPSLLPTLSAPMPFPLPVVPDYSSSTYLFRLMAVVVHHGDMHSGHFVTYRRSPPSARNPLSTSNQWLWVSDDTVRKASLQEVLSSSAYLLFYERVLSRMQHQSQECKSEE
# Active calls of the source: *; i = inactive; . = no result shown. A selection: hits, their analogues and other compounds. The true share with any hit is near 9.6%. No stated cut-off is given here; in the data, active means inhibition above about 30%; inactive means the rest.
SMILES,USP17 block,USP30 inh
CCn1c(=O)n(CC(=O)c2ccc(F)cc2)c2c(C(N)=O)nc(-c3ccc(C)o3)nc21,34.2*,-80.3
COc1ccc(CCN(C)C(=O)COc2ncnc3ccccc23)cc1OC,.,32.1*
COc1ccc(CC(=O)Nc2cc(=O)[nH]c3nc(-c4ccco4)nn23)cc1,33.9*,-103.7
O=C(NCC1CCN(CCc2ccccc2)C1)Nc1ccccc1 (stereo not drawn),-8.3,-9.4
Cc1ccccc1NC(=O)c1cn(C)c2c(=O)n(-c3ccccc3)c(=O)[nH]c12,10.0,5.2
O=c1ccc(-c2nc(-c3cnccn3)no2)cn1Cc1noc(-c2ccccc2)n1,-20.4,-98.4
COc1ccc(C(=O)CSc2nnc(-c3cccnc3)n2-c2ccccc2)cc1,41.6*,51.7*
COc1ccc(N2CCN(C3=NC(CC(=O)Nc4ccccc4)C(=O)N3)CC2)cc1 (stereo not drawn),36.1*,24.6
CC(=O)N1CCc2cc(CNS(=O)(=O)c3ccccc3)ccc21,2.9,17.0
COc1ccc(NC(=O)c2c(-c3ccc(C)cc3)c3c4n(c(-c5ccc(C)cc5)cn24)CCCC3)cc1,-23.1,-138.3
CNC(=O)N1CCCC1c1nnc(C(=O)Nc2ccc(F)c(F)c2)s1 (stereo not drawn),-29.3,-20.0
O=S(=O)(Nc1nc2ccccc2nc1NCc1ccc2c(c1)OCO2)c1ccc(F)cc1,-25.0,-135.3
Cn1cc(N2CCC3(CCN(Cc4nccs4)CC3)C2=O)cn1,-6.5,2.0
CCOC(=O)c1ccc(NC(=O)Cn2cnc3c(nnn3-c3cccc(Cl)c3)c2=O)cc1,32.7*,12.5
Cc1ccc(C2CC(c3ccccc3)N(C(=O)C(C)C)c3ncnn32)cc1 (stereo not drawn),13.4,39.8*
FC(F)(F)c1cccc(N2CCN(c3nc4ccccc4n4nnnc34)CC2)c1,-147.5,i
CC1CCC2(C(=O)O)CCC3(C)C(=CCC4C5(C)CCC(O)C(C)(C)C5CCC43C)C2C1C (mixture of isomers),22.5,40.2*
Cc1ccc(C2c3c(C)nn(-c4ccccc4)c3Oc3ncn4nc(-c5ccccc5O)nc4c32)cc1 (stereo not drawn),16.3,34.1*
CC(C)Oc1ccc(C(=O)Nc2cccc(S(=O)(=O)N3CCCC3)c2)cc1,19.1,25.4
O=C(NCc1ccc(Cl)cc1)c1cn2c(n1)CCCC2,7.6,8.2
O=C1CC(c2noc(-c3ccncc3)n2)CN1c1cccc(F)c1 (stereo not drawn),-3.8,-4.1
CC(c1ccccc1)n1c(-c2ccc(F)cc2)nc2c(c(=O)c3ccccc3n2C)c1=O (stereo not drawn),60.1*,26.6
COc1ccc(NC(=O)COc2ccc(C(=O)c3ccc(F)cc3)cc2)c(OC)c1,9.6,9.3
Cc1nc2ccccn2c(=O)c1NC(=O)Cc1ccc(Cl)cc1,1.1,10.5
CCOc1ccc2nc(C(=O)NCc3ccc4c(c3)OCO4)cn2n1,31.7*,41.2*
SMILES,USP17 block,USP30 inh
CCOC(=O)c1cnc(Nc2ccc(F)c(Cl)c2)c2ccccc12,44.2*,17.9
N#Cc1cccc(NC(=O)COC(=O)c2ccccc2OCc2ccc(Cl)cc2)c1,-3.7,5.9
Cc1cccc2c(=O)c3c([nH]c12)CCN(CC(=O)NCc1ccccc1)C3,-167.2,-153.7
Cc1ccc(-n2c(C)cc(/C=C3\C(=N)N4N=C(COc5ccccc5C)SC4=NC3=O)c2C)cc1,-189.4,i
Cc1sc(NC(=O)CN2CCc3ccccc3C2)nc1-c1ccc2c(c1)CCN2C(=O)CC(C)(C)C,-12.1,-34.1
COc1ccccc1-c1noc(-c2nn(-c3ccc(C)c(C)c3)ccc2=O)n1,10.0,-6.1
O=C(Nc1ccccc1F)C1=NOC2(CCNCC2)C1,34.0*,34.3*
CCOc1cccc(-c2noc(-c3c(O)c4ccccc4[nH]c3=O)n2)c1,0.6,2.7
COC(=O)c1cc(OC)cc(O)c1OC(=O)c1c(O)cc2cc(C)oc(=O)c2c1O,-55.6,-131.7
CCC(CC)C(=O)N1CCCC(c2nccnc2-c2ncc(C)[nH]2)C1 (stereo not drawn),1.6,23.8
COc1cc(C2CC(=O)C3=C(C2)Nc2ccccc2N(C(=O)C2CC2)C3c2cc(OC)c(OC)c(OC)c2)cc(OC)c1OC (stereo not drawn),5.1,28.8
Cc1nn(-c2ccccc2)c(C)c1C(=O)OCC(=O)Nc1cccc2ccccc12,-3.1,10.8
CC(=O)N[C@@]12CN(CC(=O)Nc3cccc(F)c3)CC[C@@H]1[C@@H](c1ccccc1)N(C)C2,-3.4,3.1
Cc1ccc(N2CCCn3c2nc2c3c(=O)n(CCc3ccccc3)c(=O)n2C)cc1,11.4,31.1*
CC(=O)NC(Cc1ccc(F)c(F)c1)C(=O)NC1CCN(C(=O)C2CCCCC2)CC1 (stereo not drawn),.,-1.5
Cc1cccc(S(=O)(=O)N2CCc3nc4ccccc4n3CC2)c1,84.1*,11.3
O=C(CSc1ncnc2c1cnn2-c1ccccc1)Nc1ccccc1-c1ccccc1,12.7,30.8*
COc1cccc(-c2cc(CC(=O)Nc3ccc(C(N)=O)cc3)no2)c1,-3.3,-33.4
Cc1cccc(-n2nc3c(c2NC(=O)c2ccc(C(F)(F)F)cc2)CS(=O)(=O)C3)c1,-2.4,6.3
CCCc1ccc(C(=O)NC(C)c2ccncc2)cc1 (stereo not drawn),-2.5,-6.2
